Data on 14 molecules can be found in PubChem BioAssay (NCATS).

A short description of this assay: qHTS drug screen for cell cycle checkpoint inhibitors in PARPi-resistant BRCA-mutant ovarian cancer cell lines. (AID 1963452). Particulars: PEO1/OlaR viability, CellTiter-Glo luminescence, 96 h; for Z-AUC: stronger effect = lower value. An excerpt:
Women's Malignancies Branch, Center for Cancer Research (CCR),
National Cancer Institute (NCI), National Institutes of Health (NIH), Bethesda, MD
Poly (ADP-ribose) polymerase inhibitors (PARPis) have changed the treatment paradigm in breast cancer gene (BRCA) - mutant high-grade serous ovarian carcinoma (HGSC). However, most patients eventually develop resistance to PARPis, highlighting an unmet need for improved therapeutic strategies. Using high-throughput drug screens, we identified ataxia telangiectasia and rad3-related protein/checkpoint kinase 1 (CHK1) pathway inhibitors as cytotoxic and further validated the activity of the CHK1 inhibitor (CHK1i) prexasertib in PARPi-sensitive and -resistant BRCA-mutant HGSC cells and xenograft mouse models. CHK1i monotherapy induced DNA damage, apoptosis, and tumor size reduction. We then conducted a phase 2 study (NCT02203513) of prexasertib in patients with BRCA-mutant HGSC. The treatment was well tolerated but yielded an objective response rate of 6% (1 of 17; one partial response) in patients with previous PARPi treatment. […] BRCA reversion mutation in previously PARPi-treated BRCA-mutant patients was not associated with resistance to CHK1i.
Among others, 1082 oncology drugs, both approved and investigational, were prioritized based on their status in clinical trial development. […] Drugs with average Z-AUC values less than -1.0 in all three cell lines were classified as "hits" resulting in 151 oncology drug hits. The screen also confirmed cross-resistance between olaparib and other PARPis (rucaparib, niraparib, and talazoparib) in PARPi-resistant PEO1/OlaR and PEO4.
[1] G. L. Lin, K. M. Wilson, M. Ceribelli, B. Z. Stanton, P. J. Woo, S. Kreimer, E. Y. Qin, X. Zhang, J. Lennon, S. Nagaraja, P. J. Morris, M. Quezada, S. M. Gillespie, D. Y. Duveau, A. M. Michalowski, P. Shinn, R. Guha, M. Ferrer, C. Klumpp-Thomas, S. Michael, C. McKnight, P. Minhas, Z. Itkin, E. H. Raabe, L. Chen, R. Ghanem, A. C. Geraghty, L. Ni, K. I. Andreasson, N. A. Vitanza, K. E.Warren, C. J. Thomas, M. Monje, Therapeutic strategies for diffuse midline glioma from high-throughput combination drug screening. Sci. Transl. Med. 11, (2019).
[2] T. M. Yamamoto, A. McMellen, Z. L. Watson, J. Aguilera, R. Ferguson, E. Nurmemmedov, T. Thakar, G. L. Moldovan, H. Kim, D. M. Cittelly, A. M. Joglar, E. P. Brennecke, H. Wilson, K. Behbakht, M. J. Sikora, B. G. Bitler, Activation of Wnt signaling promotes olaparib resistant ovarian cancer. Mol. Carcinog. 58, 1770 - 1782 (2019).
PROTOCOL TABLE (as described by Inglese J, Shamu CE and Guy RK. 2007)
SEQUENCE No. (e.g., 1, 2, 3, etc.); […] (e.g., Cells, Incubation, Reagent, etc.); VALUE; DESCRIPTION.
1; Compounds; 20nL; 1536-well white tissue culture-treated plates.
2; Cells; 5 uL; PEO1, PEO4, and PEO1/OlaR cells at 600 cells per well.
3; Incubation; 96 hr; 37C, 95% humidity, 5% CO2.
4; Reagent; 3 uL; CellTiter-Glo (Promega).
5; Incubation; 15 min; room temperature.
6; Detection; Luminescence, PHERAstar (BMG Labtech) plate reader.
NOTES (numbers refer to Sequence numbers above)
1. MIPE 5.0 compounds were acoustically dispensed by Echo Acoustic Liquid Handler (Beckman Coulter Life Sciences). Each compound was plated at an 11-point concentration range with 1:3 dilution. Bortezomib, a proteasome inhibitor (final concentration, 20 uM), was used as a positive.
2. PEO1, PEO4, and PEO1/OlaR were trypsinized and dispensed in 5 uLof growth medium using a Multidrop Combi dispenser at a density of 600 cells per well to allow compounds to be present during the exponential growth phase.
3. Plates were incubated for 96 hours at standard incubator conditions and covered by a stainless steel gasketed lid to prevent evaporation.
4. Three microliters of CellTiter-Glo (Promega) were added to each well.
5. Plates were incubated at room temperature for 15 min with a stainless-steel lid in place.
6. Luminescence readings were taken using PHERAstar (BMG Labtech). […]
For orientation: In qHTS, concentration-response curves come from the screen itself.

[1] abbreviates: measured here: PEO1 parental Z-AUC.

Active and inactive are the calls of the source. Calls follow the shape of the full dose curve.
Potency is read from the fitted curve at half-maximal effect.

Turning to `CC(=O)O[C@H]1C(=O)[C@@]2(C)C([C@H](OC(=O)c3ccccc3)[C@]3(O)C[C@H](OC(=O)[C@H](O)[C@@H](NC(=O)c4ccccc4)c4ccccc4)C(C)=C1C3(C)C)[C@]1(OC(C)=O)CO[C@@H]1C[C@@H]2O` (some centres not stated), the Potency is 7.8 nM (active). In addition, the Z-AUC under setting [1] was -2.74. In addition, where the note is “measured here: PEO4 Z-AUC”, the Z-AUC is -3.15.

With `CC(C)C[C@H](NC(=O)[C@H](Cc1ccccc1)NC(=O)c1cnccn1)B(O)O`, the Potency was 9.8 nM (active). Moreover, under setting [1], the Z-AUC was -3.19. Also, the Z-AUC (measured here: PEO4 Z-AUC) was -2.39.

Take `Cc1cc2cc3c(C)cc(=O)oc3c(C)c2o1`: the Z-AUC was 0.166 (inactive). In addition, the Z-AUC under setting [1] amounted to 0.892. Besides, the Z-AUC (measured here: PEO4 Z-AUC) was 0.841.

As for `CN1CCC(=C2c3ccccc3CCc3sccc32)CC1`, the Z-AUC is -0.614 (inactive). Further, the Z-AUC under setting [1] was -1.2. Moreover, the Z-AUC (measured here: PEO4 Z-AUC) was -0.893.

`Nc1nc(OCc2ccccc2)c2[nH]cnc2n1`: the Z-AUC is 0.131 (inactive). Also, the Z-AUC under setting [1] was found to be 0.393. Also, the Z-AUC (measured here: PEO4 Z-AUC) was 0.209.

On to `COc1cc2c(cc1OC)C1CC(=O)C(CC(C)C)CN1CC2` (configuration not stated), for which the Z-AUC was 0.0378 (inactive). Further, the Z-AUC under setting [1] was 0.296. Moreover, the Z-AUC (measured here: PEO4 Z-AUC) came to 0.889.

Consider `CC(=O)NC[C@H]1CN(c2ccc(N3CCOCC3)c(F)c2)C(=O)O1`, for which the Z-AUC is -0.303 (inactive). Besides, the Z-AUC under setting [1] is -0.362. Where the note is “measured here: PEO4 Z-AUC”, the Z-AUC was -0.619.

With `CCOC(=O)C(C)Oc1cccc2c(=O)n(CC(=O)Nc3ccc4c(c3)OCCO4)ccc12` (configuration not stated), the Z-AUC is 0.881 (inactive). Under setting [1], the Z-AUC worked out at 0.435. Further, where the note is “measured here: PEO4 Z-AUC”, the Z-AUC was 0.282.

Turning to `CN(C)c1ccc(O)c2c1C[C@H]1C[C@H]3[C@H](N(C)C)C(=O)C(C(N)=O)=C(O)[C@@]3(O)C(=O)C1=C2O`, the Z-AUC is 0.306 (inactive). Besides, the Z-AUC under setting [1] is 0.206. Further, the Z-AUC (measured here: PEO4 Z-AUC) came out at 0.369.

Take `Cc1cc(Cl)ccc1OCCCC(=O)NO`: the Z-AUC was 0.502 (inactive). Further, the Z-AUC under setting [1] amounted to 0.403. Also, the Z-AUC (measured here: PEO4 Z-AUC) was determined as 0.182.

Regarding `O=C(NCCO[N+](=O)[O-])c1cccnc1`, the Z-AUC was -0.64 (inactive). The Z-AUC under setting [1] is -0.487. Besides, the Z-AUC (measured here: PEO4 Z-AUC) was -0.272.

For `Cc1nc(-c2ccc(OCC(C)C)c(C#N)c2)sc1C(=O)O`, the Z-AUC is 0.79 (inactive). Besides, the Z-AUC under setting [1] is 0.0163. Also, the Z-AUC (measured here: PEO4 Z-AUC) was 0.327.

`O=C1c2c(O)cc(O)cc2OC(c2ccc(O)c(O)c2)C1O` (configuration not stated): the Z-AUC is -0.835 (inactive). In addition, the Z-AUC under setting [1] was -0.249. The Z-AUC (measured here: PEO4 Z-AUC) was -0.326.

On to `Cc1c(C(=O)NN2CCCCC2)nn(-c2ccc(Cl)cc2Cl)c1-c1ccc(Cl)cc1`, for which the Z-AUC is -1.52 (inactive). Also, the Z-AUC under setting [1] was -0.747. For the same molecule, the Z-AUC (measured here: PEO4 Z-AUC) was -0.695.
